In ChEMBL document CHEMBL3988442, “University of Dundee, Small-Polar-MMV Screening Library” (2021):
In all, about 48,000 compounds went through this assay and about 13,000 (27%) showed an effect of 50% or more. The list shows a part of the results.

tested on: Wolbachia pipientis; experiment: Anti-Wolbachia Cell-Based Screen; format: functional; set-up: scale not given: in the data most compounds retested in dose-response had high values; conditions: 5 µM

Row | SMILES | Percent Effect [%]
1 | COC1CCN(C(=O)CC2CCCC2)CC(=O)N(C)c2ccccc21 (stereo not drawn) | 104.1
2 | CN1CCN(C(=O)CCC(=O)c2cccs2)Cc2ccccc21 | -12.13
3 | Cc1ccc(CN2CCc3c(C(=O)N(C)C)nn(C)c3C2)s1.O=C(O)C(F)(F)F | -3.635
4 | O=C(O)C(F)(F)F.O=C(c1ccc(F)cc1)N1CC[C@H]2[C@H]1CCN2CC1CCOCC1 | -29.44
5 | Cc1ccc(CN2CCN(Cc3ccncc3)CC2=O)cc1 | -11.1
6 | CC(C)Nc1nc2c(cc1C(=O)NCC1CC1)CCN(CC1CC1)CC2.O=C(O)C(F)(F)F.O=C(O)C(F)(F)F | -7.491
7 | CC(c1ncc(-c2ccccc2)o1)N1CCN(C(=O)C(C)(C)C)CC1 (stereo not drawn) | 102.5
8 | CN(C)c1ccc(C(O)CNS(=O)(=O)C2CC2)cc1 (stereo not drawn) | -7.172
9 | CCc1nc(C(=O)N2CCN(C(=O)CCc3ccccc3)CC2)c[nH]1 | -3.201
10 | CCc1c(C)sc2ncnc(N3CCN(C4CCOCC4)CC3)c12 | 8.782
11 | COc1ccc(-c2cc(N)on2)cc1OC | 106.7
12 | C[C@H](NC(=O)OC(C)(C)C)c1nnc(S(=O)(=O)Cc2cccc(F)c2)o1 | 143.7
13 | N#Cc1ncn(CCC(=O)Nc2cc(Cl)ccc2Cl)n1 | 94.62
14 | CN(CCCNS(=O)(=O)N1CCC2(CC1)OCCO2)c1ccccc1 | 15.24
15 | O=C(C1CC1)N1CCN(Cc2coc(-c3ccc(Cl)cc3)n2)CC1 | 3.08
16 | COC(=O)COc1cccc(NS(=O)(=O)c2cc(C(=O)O)cs2)c1 | 15.7
17 | CCc1[nH]n(C)c(=N)c1-c1ccc2c(c1)OCO2 | -3.293
18 | Cc1cc(C)n(C2CCCN(C(=O)CN(C)c3cnccn3)C2)n1 (stereo not drawn) | -4.644
19 | O=C(NCCOc1ccc(F)cc1)C1CCCN(C(=O)C2CC2)C1 (stereo not drawn) | -0.9975
20 | COc1cc(C(=O)O)ccc1OCC(=O)NCCc1ccccc1 | 92.84
21 | Cc1ccccc1NC(=O)c1cncc(C2CCNCC2)n1.Cl | 126.6
22 | CC(C)=CCN1C[C@H]2CC[C@@H]1CN(C(=O)c1ccc(S(N)(=O)=O)cc1)C2 | -17.62
23 | COc1cc(OC)cc(-c2cc(CN)nc3ccnn23)c1.Cl | 104.2
24 | COCCn1c2c(ccc1=O)CCN(Cc1ccoc1)CC2 | 106.6
25 | COCCOc1ccc(-c2noc([C@@H]3CCCN3)n2)cn1 | 7.967

Row | SMILES | Percent Effect [%]
26 | COc1cccc(N2CCN(Cc3ccc4ccn(C)c4c3)CC2=O)c1 | 113.3
27 | Cn1cc(C2CC(=O)NC23CCN(C(=O)c2ccc[nH]2)CC3)cn1 (stereo not drawn) | -5.816
28 | CN(CCO)Cc1cc(Cl)ccc1OCC(O)CN1CCCCCC1 (stereo not drawn) | 92.98
29 | Cc1nc(N2CCCC2)nc2c1CCN(Cc1ccoc1)CC2.O=C(O)C(F)(F)F | 6.139
30 | Cn1cc(C2CC(=O)NC23CCN(c2ncc(F)cn2)CC3)cn1 (stereo not drawn) | -28.26
31 | CC(C)CN(Cc1nc2c(cnn2C)c(=O)[nH]1)C(C)C | -8.165
32 | CSC(C)C(=O)N1CCCN(Cc2cscn2)CC1 (stereo not drawn) | -14.88
33 | CC(C)CN(C)c1ccc(C(=O)N2CCCC2c2cnn(C)c2)cn1 (stereo not drawn) | -4.627
34 | CN(Cc1ccncc1)CC(c1cccs1)N1CCOCC1 (stereo not drawn) | -0.8027
35 | CCCOCCNc1nc2c(s1)c(C)nn2C | -0.9549
36 | CC(C)c1nc2c(n1C)CCN(CCS(=O)(=O)c1ccccc1)C2 | 16.54
37 | Cl.NCc1cc(-c2ccccc2)n2nccc2n1 | 106.1
38 | COc1ccccc1C1(CNc2cn[nH]c(=O)c2Cl)CC1 | 2.708
39 | O=C(N1CCOCC1)N1CC[C@@](O)(c2ccccc2)[C@H]2CCCC[C@@H]21 | 4.203
40 | O=C([C@H]1CC[C@@H]2[C@@H](CCN2c2ncccn2)O1)N1CCCCO1 | 84.25
41 | CCC(C)(C)NC(=O)Cn1cc(C(N)=O)c(-c2ccccc2)n1 | -8.057
42 | CCSc1ccc(C(=O)N2CCCCC2C(=O)N2CCCC2)cn1 (stereo not drawn) | 151.8
43 | CCN1CC(C(=O)N2CCN(CCn3cccc3)CC2)CC1=O (stereo not drawn) | -5.842
44 | Cc1nn(C)c2nc(NCCOCCO)sc12 | -15.08
45 | CC1CCCN(CCNC(=O)c2cncnc2C(C)C)C1 (stereo not drawn) | 11.51
46 | CC1(C(=O)N2CCN(c3cnccn3)CC2)CNCCO1 (stereo not drawn) | 114.6
47 | COC(=O)CCC(=O)N1CCCC2(CCCN2Cc2cccc(F)c2)C1.O=C(O)C(F)(F)F (stereo not drawn) | 107.2
48 | Cc1cc(Nc2nc(C)cc(C)n2)cc(C2CCCN2)n1 (stereo not drawn) | 104
49 | CCOc1ccc(C(C)NC(=O)N2CCC(C(N)=O)CC2)cc1OC (stereo not drawn) | -11.4
50 | O=C(Cc1c[nH]c2ccccc12)NCC1CCN(Cc2c[nH]cn2)C1 (stereo not drawn) | -4.859

Row | SMILES | Percent Effect [%]
51 | CN(Cc1ccc2nonc2c1)C(=O)c1ccc(C2CCCO2)s1 (stereo not drawn) | -9.176
52 | CC(C)NC(=O)C1CN(C(=O)c2ccc(F)cc2)CC12CCOCC2 (stereo not drawn) | 19.27
53 | Cn1nnc(NCc2ccccc2OCc2ccc(Cl)cc2)n1 | 119
54 | COC(=O)N1CCCC(C(=O)N2CCCCC2)C1 (stereo not drawn) | -8.373
55 | Cn1c2c(c(=O)n1C)CN(C(=O)c1ccncc1F)CCC2 | 104.3
56 | COc1ccc(-c2cc(C3CCNCC3)ccn2)cc1.Cl | 126.8
57 | CNS(=O)(=O)c1ccc(CNC(=O)NCC2CCC2)cc1 | -8.591
58 | CC(C)n1cnc(C2CN(C)c3ccc(C(=O)NC4CCCC4)cc32)n1 (stereo not drawn) | -4.903
59 | COCCN(CC1CCCN(C2Cc3ccccc3C2)C1)C(=O)CSC (stereo not drawn) | -15.09
60 | O=S1(=O)CCCN(Cc2ccccc2OCC(F)(F)F)CC1 | 7.623
61 | Cc1cc(N2CCC3(CCCN(CCO)C3=O)C2)nc2ccccc12 (stereo not drawn) | 93.99
62 | Cc1ccc(CN2CC[C@H](c3nnc(COc4ccc(F)cc4)o3)C2)o1 | -1.742
63 | CCN(CC)C(=O)Cn1c(-c2ccc(Cl)cc2)nc(C)c(CCO)c1=O | 119.6
64 | CC(C)Cc1cc(CNC(=O)c2cccc3c2NCCC3)no1 | 2.864
65 | CN1CCN(C[C@@H]2CN(C(=O)CCc3cn[nH]c3)C[C@@H]2CO)CC1 | -11.62
66 | CC(CNC(=O)c1ccon1)Oc1cccc(Br)c1 (stereo not drawn) | -16.92
67 | O=C1O[C@@H]2CN(Cc3ccccn3)C[C@@H]2N1CCCc1ccc(F)cc1 | 2.234
68 | Cc1cccc(NCc2nn(C)c(=O)[nH]2)c1 | -1.788
69 | CC(C)OCCN(C)CC(c1cccs1)N1CCOCC1 (stereo not drawn) | -0.1545
70 | COCCN1C[C@H]2CN(C(=O)c3ccc4c(c3)OCO4)CCN2C1=O | -8.36
71 | Cc1ccccc1CN(CC(=O)O)C(=O)COCC1CC1 | -13.15
72 | Cc1cc(CNC(=O)N2CCCN(Cc3ccccc3)CC2)no1 | 3.243
73 | CC1=C(c2ccc(C(C)C)cc2)S(=O)(=O)N=C1N1CCc2ccccc21 | 127.3
